Our source for the sensor-assay potency score (higher = more potent) values is the OligoGym collection.
Also: reference of the scale not given here.

In one assay the target is S100P. Nature of the assay: pooled miR-30 sensor sort-seq; sequence = guide strand. The note with it: shRNA.
On to TTCCACTCTGCAGGAAGCCTGG, for which the sensor-assay potency score (higher = more potent) is -1.03.
As to TCCATTGGCGTCCAGGTCCTTG, the sensor-assay potency score (higher = more potent) is -1.46.
Regarding TTGAGCAATTTATCCACGGCAT, the sensor-assay potency score (higher = more potent) was -0.537.
TAATCAGAGGTACATGAGCAGG came in with a sensor-assay potency score (higher = more potent) of -1.43.
As for TGTCTTTTCCACTCTGCAGGAA, the sensor-assay potency score (higher = more potent) is -0.419.

A further assay concerns the target SACS. The description is as above. The settings on record: shRNA.
For TTTGAGAGTAAGTCTGTCCGGC, the sensor-assay potency score (higher = more potent) amounted to 0.448.
As to TTTCTGACAGCTGAACTCCTAC, the sensor-assay potency score (higher = more potent) is -0.234.
In turn, TTTTAGATTAGTCTGCTGCAGA yielded a sensor-assay potency score (higher = more potent) of -0.586.
Regarding TTTCCAACCATCTTCTACCATC, the sensor-assay potency score (higher = more potent) is -0.995.
Still for that read-out and setting: next, TTGACTTTACCAATCTACCATC: -1.12.
As for ATAACTTTGCAACTCGTCCTTC, the sensor-assay potency score (higher = more potent) is 0.248.
Sequence TTCATAAACAAGTCTTTGCGGG gave a sensor-assay potency score (higher = more potent) of -0.207.
TTTCACAATAACATGTCTCATG came in with a sensor-assay potency score (higher = more potent) of -0.427.
Sequence TAAAATATCATCTTTTGCCATA registered a sensor-assay potency score (higher = more potent) of -0.814.
TTTTCTGTGACAACTCATCTGA gave a sensor-assay potency score (higher = more potent) of 0.17.
TAGAGTATCAACAACAATGTCA: the sensor-assay potency score (higher = more potent) is 0.305.

The target in another assay is SAMD10. The assay is described as above. The settings on record: shRNA.
The sequence TATGGTACAGGCCATAGTGGTC had a sensor-assay potency score (higher = more potent) of -1.37.
The sequence TTGTGGGGACAGTGCTTCTTGA came in with a sensor-assay potency score (higher = more potent) of -1.41.
With ATAGTGGTCAGAGTACAGCCGG, the sensor-assay potency score (higher = more potent) was -1.22.
The same measure, in the same setting: for TGCTTCTTGAGCCACTTGCAGA the value was -1.33.
The same measure, in the same setting: next, TAAATAATGATGAAAGTGCTTG: -0.363; TTACTTCTCATGAATAGAGGGG: 0.161; ATGCTCTCAGCTGACACCGTGT: -1.22.
The same measure, in the same setting: for TTGTGCCACATTTTGTCTCTGG the value was -0.0935.
Sequence TAGTGGTCAGAGTACAGCCGGC gave a sensor-assay potency score (higher = more potent) of -1.02.
On the same count and under the same terms, for TAAATAAACAGACTCCCTGGGA the value was -0.205; for TAGACGAGGTAGTTGTGGGGAC, -0.47.
For TGCAGGAGCTTGATTGGCCTGC, the sensor-assay potency score (higher = more potent) was -1.14.

A further assay has as its target SAMD3. The assay is described as above. The note with it: shRNA.
In the case of TTAACTTCCAACACAGGTGTGG, the sensor-assay potency score (higher = more potent) worked out at 0.183.
Regarding TGTAACACAGTCGTCCACCTTT, the sensor-assay potency score (higher = more potent) is -0.369.
In turn, TAAAACATAGGACTTCGTCCAC gave a sensor-assay potency score (higher = more potent) of 0.0328.
As to TTGAAATCTATGAACTAGCTCT, the sensor-assay potency score (higher = more potent) stood at 0.87.
In the case of TAAATCCATCAGAACAGCCTGG, the sensor-assay potency score (higher = more potent) is -0.235.
As to TTCTCCACCAACCAACTGCAGA, the sensor-assay potency score (higher = more potent) was -1.35.
Consider TTCTGCTCTGCTAACATGCATT, for which the sensor-assay potency score (higher = more potent) was -1.16.
The sequence TTGCTCATCATCTTCTATGGGT had a sensor-assay potency score (higher = more potent) of 0.349.
On the same count and under the same terms, next, TTCAACATGTCTTCATCTGTGT: 0.839; TTGTTTCACATTTCTTCTCTGT: 0.377; TTTTTCTCCACCAACCAACTGC: -0.0677.
